Test results taken from PubChem BioAssay AID1445 (SRMLSC, 2008).
Where “and” joins values, the source holds several entries; their conditions need not be identical. Equal values may be shown once. Among all 220,000 compounds or so, about 910 (0.41%) were called active.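 Rule for the calls: active = primary inhibition above the hit cutoff, then over 50% inhibition at one or more dose response concentrations (cut at about 23% in these data, passing the limit was not always enough); inconclusive = conflicting primary data, or primary hits not chosen for dose response; inactive = low primary inhibition, or under 50% at every dose.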 For the sample, actives were picked, then their nearest neighbours and some compounds at random. Entries with a potency or affinity are not part of this list.

Molecular target: Aminopeptidase N (Plasmodium falciparum (isolate 3D7)) (UniProt O96935)
Experiment: P. falciparum M1AAP inhibitors, biochemical, fluorogenic H-Leu-NHMec substrate, 1536-well (AID 1445);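 note: plate controls were DMSO full reaction for no effect and no enzyme background for full effect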
Conditions: recombinant M1AAP, H-Leu-NHMec fluorogenic kinetic assay; at 30 µM, active compounds read high unless noted

Chain of Aminopeptidase N (Plasmodium falciparum (isolate 3D7)) (O96935 whole entry, looked up): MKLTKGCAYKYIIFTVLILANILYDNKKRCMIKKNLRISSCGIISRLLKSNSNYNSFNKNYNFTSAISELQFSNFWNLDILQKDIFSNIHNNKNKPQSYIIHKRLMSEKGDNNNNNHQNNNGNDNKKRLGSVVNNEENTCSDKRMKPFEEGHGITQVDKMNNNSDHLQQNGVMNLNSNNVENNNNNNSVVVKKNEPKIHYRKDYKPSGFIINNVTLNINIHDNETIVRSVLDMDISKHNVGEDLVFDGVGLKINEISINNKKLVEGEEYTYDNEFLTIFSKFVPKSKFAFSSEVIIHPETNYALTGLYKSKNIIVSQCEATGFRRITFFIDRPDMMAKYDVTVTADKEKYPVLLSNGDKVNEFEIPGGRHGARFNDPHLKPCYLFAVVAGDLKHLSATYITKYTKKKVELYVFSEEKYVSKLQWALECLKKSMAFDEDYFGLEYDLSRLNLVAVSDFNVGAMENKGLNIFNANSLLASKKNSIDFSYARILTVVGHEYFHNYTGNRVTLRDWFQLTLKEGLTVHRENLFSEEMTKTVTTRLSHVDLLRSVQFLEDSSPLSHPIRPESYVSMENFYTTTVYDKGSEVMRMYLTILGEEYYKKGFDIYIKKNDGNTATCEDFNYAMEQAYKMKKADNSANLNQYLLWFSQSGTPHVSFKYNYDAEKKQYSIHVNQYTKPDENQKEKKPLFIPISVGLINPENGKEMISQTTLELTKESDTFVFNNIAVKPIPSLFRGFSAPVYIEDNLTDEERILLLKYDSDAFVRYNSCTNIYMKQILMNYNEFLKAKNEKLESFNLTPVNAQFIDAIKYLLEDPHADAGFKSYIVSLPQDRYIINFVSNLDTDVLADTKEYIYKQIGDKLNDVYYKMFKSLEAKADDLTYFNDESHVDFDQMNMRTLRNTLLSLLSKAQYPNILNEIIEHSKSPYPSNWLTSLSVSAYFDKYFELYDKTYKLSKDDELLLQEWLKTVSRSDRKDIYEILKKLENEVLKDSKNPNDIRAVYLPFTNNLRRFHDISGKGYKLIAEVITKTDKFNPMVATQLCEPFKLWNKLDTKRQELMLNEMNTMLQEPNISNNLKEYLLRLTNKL

inhibition, inactive:
O=C(Nc1cccs1)Nc1ccc(Br)cc1F 5.12%
O=C(O)Cc1sc(-c2cccnc2)nc1-c1ccc(Br)cc1 9.14%
CC1CCCC(C)N1NC(=O)c1cccc(S(=O)(=O)N2CCc3ccccc32)c1 (configuration not stated) 1.3%
O=C(NCc1ccc2c(c1)OCO2)C1CCCN1C(=O)Nc1ccccc1 (configuration not stated) 11.3%
O=c1c2ccccc2nc(SCc2cc(F)ccc2F)n1C1CCCC1 6.96%
CCc1[nH]c(=O)c(C#N)c2c1CSC(C)(C)C2 10.3%
CCOc1ccc(Br)cc1S(=O)(=O)Nc1ccc(NC(=O)c2ccccc2C)cc1 7.33%
O=C(CSc1nnnn1-c1cccc2ccccc12)NC(C(=O)O)(c1ccccc1)c1ccccc1 23.1%
CCCCN(CCCC)CC(O)CN1C(=O)NC(C)(C)C1=O (configuration not stated) -3.19%
CCn1c(SCC(=O)NCC2CCCO2)nnc1-c1ccccc1 (configuration not stated) 1.77%
O=C(O)COc1c(-c2ccco2)oc2ccccc2c1=O 9.28%
Cn1nnnc1SCC(=O)Nc1c(Cl)cccc1Cl -11.1%
CSc1n[nH]c(NC(C)=O)n1 2.22%
C=CCOc1ccc(C(=O)N(Cc2ccc(N(C)C)cc2)C2CCS(=O)(=O)C2)cc1 (configuration not stated) 13%
COc1ccc(C(=O)COc2ccc(F)cc2)c(O)c1C 0.41%
CC(=O)NC(Cc1c[nH]c2ccccc12)C(=O)N/N=C/c1ccccc1 (configuration not stated) 2.78%
O=C(O)CC/C(=C\c1cccc(NC(=O)c2ccccc2Cl)c1)c1nc2ccccc2s1 18%
O=C(O)CCc1ccc(-c2ccccc2)n1NC(=O)c1cccs1 6.72%
COc1ccc(CCNC(=O)[C@@H](NC(N)=O)C(C)C)cc1 1.11%
Cc1nc(-c2cccc(NS(=O)(=O)c3ccc4ccccc4c3)c2)cs1 11.2%
NC(=O)CN1C(=O)C2CCCCN2C(=O)c2ccccc21 (configuration not stated) -4.54%
CN(C)C1=NC(=O)/C(=C\c2ccccc2)S1 3.5%
CCNC(=S)NNC(=O)c1ccncc1 0.26%
Cc1noc(NS(=O)(=O)c2ccc(NC(=O)CSc3ncccn3)cc2)c1C 1.83%
CC(=NCc1cccnc1)C1=C(O)c2ccccc2C1=O 4.58%
O=S(=O)(c1ccccc1)N1CCCC1c1cccs1 (configuration not stated) 0.58%
COc1ccc(C(=O)/C(C#N)=N/Nc2ccc([N+](=O)[O-])cc2)cc1 3.64%
CCN1CCc2c(OCC(=O)N3CCCCC3)cccc2C1=O 1.05%
CCOC(=O)COc1ccc(Br)cc1C1NC(=O)NC(C)=C1C(=O)NCc1ccccc1 (configuration not stated) -5.37%
CC(=O)N1C(=O)/C(=C2\SC(=S)N(c3c(C)n(C)n(-c4ccccc4)c3=O)C2=O)c2ccccc21 9.72%
COc1ccc(N2CSC3=C(C#N)C(c4cccs4)CC(=O)N3C2)cc1 (configuration not stated) 31.7%
CN1C(=O)/C(=C/c2coc3ccc(O)cc3c2=O)SC1=S -2.96%
C/C(=N/N1CCN(c2ccccn2)CC1)c1ccc([N+](=O)[O-])cc1 -1.3%
Cc1ccc(S(=O)(=O)C2CS(=O)(=O)CC2O)cc1 (configuration not stated) -0.11%
COc1ccccc1NC(=O)C1CCCN(S(=O)(=O)c2cnc[nH]2)C1 (configuration not stated) 1.4%
O=C(NCc1ccccc1Cl)c1ccc(CSc2nc3ccncc3[nH]2)cc1 1.57%
CCOC(=O)c1c(C)c2c(n1C)CCC/C2=N\O 5.95%
Cc1ccc(S(=O)(=O)NC(=O)NCCCCNC(=O)NS(=O)(=O)c2ccc(C)cc2)cc1 0.51%
O=C(/C(=C/O)N=Nc1ccccc1)c1ccncc1 18.4%
COc1ccc(C)cc1NC(=O)c1cc2ccccc2o1 -2.39%
COc1ccc(NC(=O)c2ccccc2F)cc1Cl 5.75%
Cc1ccc(-c2ccc(=O)n(CC(=O)Nc3cccc(C(=O)N4CCN(C)CC4)c3)n2)cc1 6.7%
O=C(c1cccs1)c1ccc(-c2cccs2)s1 15.2%
Cc1nn(-c2ccccc2)c(Cl)c1/C=C1\C(=O)N(C)C(=S)N1C 5.11%
CCn1c(CSc2nc3ccccc3s2)nnc1SCC(=O)c1ccc(O)cc1O 6.78%
COc1ccc(-n2c(=S)[nH]c3cc(C(=O)NCc4ccco4)ccc3c2=O)cc1OC 7.75% and 12.6%
COc1ccccc1N1CCN(C(=O)c2ccc3nc[nH]c3c2)CC1 4.75%
COc1cc(/C=N/N2C(=O)CSC2=S)ccc1O 20.3%
CCOc1ccccc1N(CC(=O)Nc1ccccc1C(=O)NCc1ccco1)S(C)(=O)=O 21%
Cc1cc(Cl)ccc1OCC(=O)OC(C)C(=O)NC(N)=O (configuration not stated) -2.23%
Cc1ccc(NS(=O)(=O)c2ccc(NS(=O)(=O)c3cccs3)cc2)cc1 -3.61%
CC(=O)Nc1cccc(NS(=O)(=O)c2ccccc2[N+](=O)[O-])c1 -4.08%
CCOC(=O)CCCCC(=O)c1[nH]c(=O)[nH]c1CSc1nc2ccccc2[nH]1 8.8%
CC1=NN(c2ccccc2)C(=O)C1C(=O)c1ccccc1 (configuration not stated) 14.1%
CCN1CCN(CC(=O)N/N=C/c2ccc(F)cc2F)CC1 15.6%
CCOC(=O)c1ccc(NC(=O)CSc2nc3ncccc3[nH]2)cc1 15.1%

inhibition, active:
Cc1ccc(NC(=O)CSc2nnc(-c3ccco3)c(-c3ccco3)n2)cc1 25%
